Measurements reported in the supplement of paper PMC7724964.

T1: GNAZ 2-355 G-alpha (domain begin residue: 2, domain end residue: 355), P19086
T1 chain: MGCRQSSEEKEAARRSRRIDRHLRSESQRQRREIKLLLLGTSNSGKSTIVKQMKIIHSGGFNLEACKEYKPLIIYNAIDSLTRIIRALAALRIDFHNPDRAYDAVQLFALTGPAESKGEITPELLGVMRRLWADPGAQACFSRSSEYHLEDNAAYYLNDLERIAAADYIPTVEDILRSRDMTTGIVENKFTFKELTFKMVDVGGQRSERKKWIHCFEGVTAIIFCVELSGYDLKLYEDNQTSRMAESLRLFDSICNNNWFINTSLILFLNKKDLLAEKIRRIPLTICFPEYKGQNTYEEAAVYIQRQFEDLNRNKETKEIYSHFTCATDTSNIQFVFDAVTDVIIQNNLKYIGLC

T2: HOMER2 1-111 WH1 (domain begin residue: 1, domain end residue: 111), Q9NSB8
T2 chain: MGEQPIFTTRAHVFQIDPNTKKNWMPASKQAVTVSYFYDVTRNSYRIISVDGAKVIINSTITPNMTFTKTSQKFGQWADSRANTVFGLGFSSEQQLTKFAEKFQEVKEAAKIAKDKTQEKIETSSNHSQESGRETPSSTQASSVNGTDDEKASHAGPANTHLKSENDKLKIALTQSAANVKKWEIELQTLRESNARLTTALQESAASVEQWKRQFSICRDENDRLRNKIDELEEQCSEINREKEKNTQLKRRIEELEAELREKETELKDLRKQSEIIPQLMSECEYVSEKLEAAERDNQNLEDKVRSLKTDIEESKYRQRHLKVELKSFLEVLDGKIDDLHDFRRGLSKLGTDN

T3: HOMER3 1-118 WH1 (domain begin residue: 1, domain end residue: 118), Q9NSC5
T3 chain: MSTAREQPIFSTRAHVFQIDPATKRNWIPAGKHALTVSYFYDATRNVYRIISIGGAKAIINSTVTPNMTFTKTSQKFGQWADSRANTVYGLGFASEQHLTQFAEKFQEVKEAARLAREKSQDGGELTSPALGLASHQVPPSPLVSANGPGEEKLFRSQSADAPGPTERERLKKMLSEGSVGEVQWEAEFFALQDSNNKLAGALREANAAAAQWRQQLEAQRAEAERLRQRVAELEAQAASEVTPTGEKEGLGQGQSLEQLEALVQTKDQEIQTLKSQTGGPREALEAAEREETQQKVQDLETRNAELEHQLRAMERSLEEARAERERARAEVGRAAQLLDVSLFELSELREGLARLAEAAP

T4: HNF4A 148-377 Hormone_recep (domain begin residue: 148, domain end residue: 377), P41235
T4 chain: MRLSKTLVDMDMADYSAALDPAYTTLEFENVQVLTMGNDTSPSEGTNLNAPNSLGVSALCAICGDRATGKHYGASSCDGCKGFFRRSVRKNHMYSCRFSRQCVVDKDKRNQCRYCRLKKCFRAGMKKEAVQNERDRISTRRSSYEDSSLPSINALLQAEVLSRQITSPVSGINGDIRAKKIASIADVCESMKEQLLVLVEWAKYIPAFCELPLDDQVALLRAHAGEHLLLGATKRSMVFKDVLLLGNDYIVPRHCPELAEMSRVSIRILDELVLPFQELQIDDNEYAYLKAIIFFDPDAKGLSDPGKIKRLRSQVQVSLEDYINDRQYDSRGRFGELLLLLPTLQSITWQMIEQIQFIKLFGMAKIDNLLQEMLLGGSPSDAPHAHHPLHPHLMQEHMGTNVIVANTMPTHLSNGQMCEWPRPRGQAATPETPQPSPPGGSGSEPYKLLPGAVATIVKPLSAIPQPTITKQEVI

T5: HOMER1 1-163 WH1 (domain begin residue: 1, domain end residue: 163), Q86YM7
T5 chain: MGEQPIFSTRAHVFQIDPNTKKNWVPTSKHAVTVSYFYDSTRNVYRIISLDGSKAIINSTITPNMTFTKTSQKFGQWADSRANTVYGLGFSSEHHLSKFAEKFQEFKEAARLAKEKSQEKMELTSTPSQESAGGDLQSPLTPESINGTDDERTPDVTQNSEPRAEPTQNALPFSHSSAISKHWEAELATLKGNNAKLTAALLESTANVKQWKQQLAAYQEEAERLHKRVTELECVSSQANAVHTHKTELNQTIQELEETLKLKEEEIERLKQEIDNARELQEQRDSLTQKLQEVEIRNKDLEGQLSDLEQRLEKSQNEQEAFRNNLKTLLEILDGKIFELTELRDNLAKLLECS

T6: GNAQ 2-359 G-alpha (domain begin residue: 2, domain end residue: 359), P50148
T6 chain: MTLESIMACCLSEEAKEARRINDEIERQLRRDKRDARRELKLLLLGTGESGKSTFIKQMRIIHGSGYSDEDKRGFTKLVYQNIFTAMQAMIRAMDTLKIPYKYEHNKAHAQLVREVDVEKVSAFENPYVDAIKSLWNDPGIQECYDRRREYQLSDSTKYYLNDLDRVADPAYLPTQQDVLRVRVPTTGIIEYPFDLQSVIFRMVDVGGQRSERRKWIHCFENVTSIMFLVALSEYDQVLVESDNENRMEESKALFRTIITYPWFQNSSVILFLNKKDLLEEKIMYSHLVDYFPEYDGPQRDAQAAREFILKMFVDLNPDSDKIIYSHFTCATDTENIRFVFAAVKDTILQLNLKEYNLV


Target: T1, GNAZ 2-355 G-alpha (domain begin …
Experiment: phage ELISA signal ratio (GST-PRM binding over GST background); higher = stronger binding of peptide-phage to the PRM
Method in brief: (§1)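 An M13 phage library with randomized hexadecapeptides on the gene-8 major coat protein, each peptide lacking cysteine and flanked by glycine, was selected for five rounds against human peptide recognition domains fused to the C-terminus of glutathione S-transferase (GST) and expressed in 96-well plates. Approximately 48 clones from rounds 4 and 5 went to phage ELISA. The reported value is the ELISA signal on the GST-domain fusion over the signal on GST alone, and positive clones were sequenced.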

Row | Binder | phage ELISA signal ratio
1 | QWEFEHDATLLVLEQM | 26.5
2 | HAWWYNENLDQWVDTS | 16.7
3 | DMTRAVFWEFWDHLDV | 7.78
4 | EWSWSDSMHQFMNENT | 27.6
5 | SMEWWSKGDVSLIDIS | 4.45
6 | HDVEPIWSMPWWQMDY | 17.6
7 | PQQHFWEMDVPMIQLW | 8.66
8 | WETWFEQKEVLIDAYY | 14.6
9 | MPFDHWTMDDVEMLVL | 17.5
10 | HEEGMAEQWFWLHFAP | 11.9
11 | DVEPLWSQWVTWDWQE | 11.1
12 | DVPPLWMMAEYSFPWE | 5.11
13 | EDSGLEWFMQWSHGYV | 13.9
14 | PGSENEAEYWFNIMRQ | 19.7
15 | WSLMDDVSPWWEMEQI | 20.5
16 | VSYEWWMPGDTQMMEV | 11.2
17 | WRWDEYDHQFVEEVQM | 25.2
18 | NEWDIPLLDLTMLPWA | 8.79
19 | QWPTYSQWMTRDEILI | 3.11
20 | SPPQDVPPLWEYYHIW | 32.1
21 | WVWDYSQDQWVPASVQ | 17.2
22 | MLPFQDWYTQDDVLMN | 17.6
23 | GNHIWYWDQDEKLLEL | 30.4

Target: T2, HOMER2 1-111 WH1 (domain begin residue: …
Experiment: as above
Method in brief: as §1

Row | Binder | phage ELISA signal ratio
24 | WGSLDWEVALKPPVEF | 17.9
25 | SDWLSTVWEHPMDWGA | 13.5
26 | SHITLIHEPPYGWTTN | 14.3
27 | YRYIAEVPEQFVDMHR | 15.5
28 | HWVIPWETVPAPHEFH | 15.2
29 | WEEWTNWASPPHEYRF | 10.2

These binders were tested against HGS 1-154 VHS (domain begin residue: 1, domain end residue: 154), O14964 in the same assay as above.
Method in brief: as §1

Sequence of HGS 1-154 VHS (domain begin residue: 1, domain end residue: 154), O14964 (O14964 whole entry): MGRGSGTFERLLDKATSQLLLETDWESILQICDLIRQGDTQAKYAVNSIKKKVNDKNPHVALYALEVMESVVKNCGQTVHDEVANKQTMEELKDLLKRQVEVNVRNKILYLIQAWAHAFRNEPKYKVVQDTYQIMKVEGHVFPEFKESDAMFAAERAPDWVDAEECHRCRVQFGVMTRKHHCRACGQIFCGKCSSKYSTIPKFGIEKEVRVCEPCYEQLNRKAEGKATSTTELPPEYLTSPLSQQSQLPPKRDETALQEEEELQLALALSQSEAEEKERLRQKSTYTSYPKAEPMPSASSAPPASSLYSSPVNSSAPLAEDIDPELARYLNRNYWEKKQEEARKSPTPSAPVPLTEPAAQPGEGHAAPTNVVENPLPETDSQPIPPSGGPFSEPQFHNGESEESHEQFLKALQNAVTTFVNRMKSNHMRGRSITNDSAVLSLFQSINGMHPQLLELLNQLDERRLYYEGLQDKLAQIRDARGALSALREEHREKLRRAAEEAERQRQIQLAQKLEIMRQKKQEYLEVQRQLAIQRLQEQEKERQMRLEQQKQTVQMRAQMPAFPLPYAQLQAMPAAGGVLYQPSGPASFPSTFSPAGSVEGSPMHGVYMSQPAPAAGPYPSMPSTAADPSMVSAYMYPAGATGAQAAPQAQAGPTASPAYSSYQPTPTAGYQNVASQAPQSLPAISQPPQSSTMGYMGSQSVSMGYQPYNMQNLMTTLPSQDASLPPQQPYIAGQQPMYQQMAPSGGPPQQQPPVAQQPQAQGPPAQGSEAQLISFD

Row | Binder | phage ELISA signal ratio
30 | PNHWFVIPIGEWYQKI | 15.9

Target: T3, HOMER3 1-118 WH1 (domain begin residue: …
Experiment: as above
Method in brief: as §1

Row | Binder | phage ELISA signal ratio
31 | YHYIAEVPEQFVDMHR | 10.5
32 | TQAFQHDHFWESLVMF | 4.73
33 | RQYKWWEWLVVQQPKA | 5.84

These binders were tested against HSPA9 438-651 HSP70 (domain begin residue: 438, domain end residue: 651), P38646 in the same assay as above.
Method in brief: as §1

Sequence of HSPA9 438-651 HSP70 (domain begin residue: 438, domain end residue: 651), P38646 (P38646 whole entry): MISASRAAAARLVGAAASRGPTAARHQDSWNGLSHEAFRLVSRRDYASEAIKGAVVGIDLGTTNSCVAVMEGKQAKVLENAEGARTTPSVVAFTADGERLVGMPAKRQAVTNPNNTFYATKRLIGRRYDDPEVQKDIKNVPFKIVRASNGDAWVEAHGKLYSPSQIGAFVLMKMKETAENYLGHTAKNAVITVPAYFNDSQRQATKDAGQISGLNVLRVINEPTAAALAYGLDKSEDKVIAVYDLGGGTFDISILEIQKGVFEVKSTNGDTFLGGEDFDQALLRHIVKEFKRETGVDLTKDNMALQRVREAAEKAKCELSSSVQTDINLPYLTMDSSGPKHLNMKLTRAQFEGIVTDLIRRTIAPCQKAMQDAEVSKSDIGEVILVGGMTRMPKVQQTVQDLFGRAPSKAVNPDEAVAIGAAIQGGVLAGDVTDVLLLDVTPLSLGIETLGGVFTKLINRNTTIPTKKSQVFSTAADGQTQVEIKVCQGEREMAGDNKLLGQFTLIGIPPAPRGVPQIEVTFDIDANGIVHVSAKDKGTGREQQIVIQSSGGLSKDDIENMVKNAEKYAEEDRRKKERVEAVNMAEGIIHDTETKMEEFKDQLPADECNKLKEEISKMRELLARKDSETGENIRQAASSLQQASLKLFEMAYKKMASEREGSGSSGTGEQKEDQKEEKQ

Row | Binder | phage ELISA signal ratio
34 | VPWGDAQFSWPVEWMI | 8.49
35 | QVAMSEQSLNYFLTLL | 3.89
36 | YMMDQHAWELLMTMMA | 16.4
37 | ALEMTMEQWTYFLQEW | 10.8
38 | VMTLTELQDWLNAAYV | 15
39 | YQMTDWTTWEHFMHMT | 6.13
40 | FYIYDTWVEWPPVVTV | 6.36
41 | TVSVTNIDMDMLSFLL | 15

The binders below were run against GNAI1 2-354 G-alpha (domain begin residue: 2, domain end residue: 354), P63096 in the same assay as above.
Method in brief: as §1

Sequence of GNAI1 2-354 G-alpha (domain begin residue: 2, domain end residue: 354), P63096 (P63096 whole entry): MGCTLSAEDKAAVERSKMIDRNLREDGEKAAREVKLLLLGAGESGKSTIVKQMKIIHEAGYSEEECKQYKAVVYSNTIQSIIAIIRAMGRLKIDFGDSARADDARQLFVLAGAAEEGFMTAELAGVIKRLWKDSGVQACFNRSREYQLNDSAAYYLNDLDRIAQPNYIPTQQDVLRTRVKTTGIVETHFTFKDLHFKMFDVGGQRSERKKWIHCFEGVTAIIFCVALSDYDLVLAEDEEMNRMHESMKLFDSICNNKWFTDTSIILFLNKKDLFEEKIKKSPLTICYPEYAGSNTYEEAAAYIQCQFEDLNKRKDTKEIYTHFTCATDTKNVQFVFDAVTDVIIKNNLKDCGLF

Row | Binder | phage ELISA signal ratio
42 | YHDTGLSNEWFMIRYF | 18
43 | IPDWLVDYEWGQWVEG | 31.6
44 | WWEAPWAMEMLDEETG | 16.6
45 | DAHWWEEPWFIKSQEE | 13.8
46 | IVVGDWENEWFAHLVK | 4.48
47 | SVPWYSEPWAIDMMSF | 49.6

What follows are binders tested against HSPA8 394-614 HSP70 (domain begin residue: 394, domain end residue: 614), P11142 in the same assay as above.
Method in brief: as §1

Sequence of HSPA8 394-614 HSP70 (domain begin residue: 394, domain end residue: 614), P11142 (P11142 whole entry, looked up, tested part not stated): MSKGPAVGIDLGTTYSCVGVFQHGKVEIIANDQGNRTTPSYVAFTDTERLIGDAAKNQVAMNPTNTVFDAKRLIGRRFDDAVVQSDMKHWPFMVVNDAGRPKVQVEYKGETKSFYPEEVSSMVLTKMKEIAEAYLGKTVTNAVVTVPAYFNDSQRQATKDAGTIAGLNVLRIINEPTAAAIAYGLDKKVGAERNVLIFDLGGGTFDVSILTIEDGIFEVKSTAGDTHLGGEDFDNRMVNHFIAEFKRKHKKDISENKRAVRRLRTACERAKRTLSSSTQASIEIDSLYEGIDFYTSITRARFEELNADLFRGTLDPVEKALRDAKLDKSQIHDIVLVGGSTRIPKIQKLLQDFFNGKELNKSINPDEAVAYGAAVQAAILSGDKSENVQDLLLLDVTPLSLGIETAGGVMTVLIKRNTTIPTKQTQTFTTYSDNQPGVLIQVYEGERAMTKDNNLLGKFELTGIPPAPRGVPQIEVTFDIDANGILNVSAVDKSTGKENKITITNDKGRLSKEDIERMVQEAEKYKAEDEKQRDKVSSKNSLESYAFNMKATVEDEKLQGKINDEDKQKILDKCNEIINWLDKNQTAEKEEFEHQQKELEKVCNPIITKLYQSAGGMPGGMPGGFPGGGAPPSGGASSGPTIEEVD

Row | Binder | phage ELISA signal ratio
48 | PDVLQQLWEAMRSENW | 20.4
49 | SLDQSDIRHIFYWMEW | 10.4
50 | YNELEPEVAAWWWQYV | 8.35
51 | DAEMQDFIMAWWPELV | 8.68
52 | QHMHFVMLDEIMYGMW | 23.6

Target: T4, HNF4A 148-377 Hormone_recep (domain …
Experiment: as above
Method in brief: as §1

Row | Binder | phage ELISA signal ratio
53 | DWQGDHVHFWDLITME | 10.8

Target: T5, HOMER1 1-163 WH1 (domain begin residue: …
Experiment: as above
Method in brief: as §1

Row | Binder | phage ELISA signal ratio
54 | NWWHSDLQPPQEWQDE | 4.77
55 | MEVMPPQGFQDAFLST | 4.78

Target: T6, GNAQ 2-359 G-alpha (domain begin …
Experiment: as above
Method in brief: as §1

Row | Binder | phage ELISA signal ratio
56 | AWQISEEWKVREAYQQ | 25.5
57 | ITAEWQAREEYKLRVQ | 29.2
